Source: PubChem BioAssay AID687036 (The Scripps Research Institute Molecular Screening Center, 2013)
Screen size: about 3,300 compounds; about 1,400 (42%) were called active. The set was probably picked from earlier hits. The list is a sample of the results. Values without a mark were called inactive.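 Rule for the calls: active = mean inhibition across replicates above the hit cutoff derived for the earlier primary screen (cut at about 22% in these data); inactive = the rest.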

These compounds were tested against Protein arginine N-methyltransferase 1 (Homo sapiens) (UniProt Q99873) (assay: PRMT1 methyltransferase inhibitors, confirmation, biochemical, fluorescence polarization, triplicate (AID 687036)). Conditions: recombinant His-PRMT1, activity-based probe fluorescence polarization; at 2.79 µM; active compounds read high.
Chain of Protein arginine N-methyltransferase 1 (Homo sapiens) (Q99873 whole entry, looked up): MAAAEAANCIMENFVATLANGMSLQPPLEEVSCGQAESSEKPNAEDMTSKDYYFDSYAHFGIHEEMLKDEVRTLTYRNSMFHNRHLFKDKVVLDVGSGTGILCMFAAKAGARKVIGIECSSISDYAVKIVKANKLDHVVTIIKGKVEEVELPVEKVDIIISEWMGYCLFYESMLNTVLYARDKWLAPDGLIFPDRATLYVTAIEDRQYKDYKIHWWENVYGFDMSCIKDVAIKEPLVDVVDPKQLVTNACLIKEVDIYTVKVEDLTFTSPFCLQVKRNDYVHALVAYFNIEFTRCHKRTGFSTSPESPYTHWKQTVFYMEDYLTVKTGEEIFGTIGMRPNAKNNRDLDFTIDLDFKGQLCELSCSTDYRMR

Compound | inhibition
Cc1cccc(NC(=O)c2nc(S(=O)(=O)Cc3ccccc3)ncc2Cl)c1 | 16.1%
CO/N=C(\C(=O)N[C@@H]1C(=O)N2C(C(=O)O)=C(COC(C)=O)CS[C@H]12)c1csc(N)n1 (stereo in doubt) | 11.4%
COc1ccc(-c2cc3c(c4c2ccn4C)C2CCC3C2)cn1 (stereo not given) | -5.46%
CCC(c1nnnn1Cc1ccco1)N(Cc1cc2cc(OC)ccc2[nH]c1=O)C1CCCCC1 (stereo not given) | 18%
Cc1cccc(NC(=O)CSC(N)=O)c1C | 96.6% (active)
Cc1cc(C)c(S(=O)(=O)NN=C2c3ccccc3[C@H]3Cc4csc[n+]4[C@@H]23)c(C)c1 | 13.2%
COc1ccc(N2C(=O)/C(=C\c3ccco3)N=C2SCC(N)=O)cc1Cl | 5.26%
CC(=NNC(=S)N1CCCCCC1)c1ccccn1 | 5.21%
CC(=O)N1CC(C)c2scc(C)[n+]2-c2ccccc21 (stereo not given) | 50.9% (active)
COc1cc(C(=S)NC2CCCCC2)ccc1O | 5.36%
C=CCn1c(=S)[nH]c2scc(-c3ccco3)c2c1=O | 56.8% (active)
Cc1cccc(N2CCN(C(=O)/C=C/c3ccco3)CC2)c1C | 7.17%
Cc1cc2nc(-c3ccco3)c(Cc3cccc(F)c3)n2c(C)c1Br | 20.8%
CC(C)(C)NC(=O)COc1ccc(CNc2ccc3[nH]c(=O)[nH]c3c2)cc1 | 4.62%
COc1cccc2c1C(=O)c1c(O)c3c(c(O)c1C2=O)CC(O)(C(C)=NNC(=O)c1ccc(Cl)c(Cl)c1)CC3OC1CC(N)C(O)C(C)O1 (stereo not given) | 159% (active)
Cc1ccccc1-n1c(SCC(=O)Nc2cccc3ccccc23)nc(O)cc1=O | 2.26%
O=C(NC(Cc1c[nH]c2ccccc12)C(=O)O)/C(=C/c1ccco1)NC(=O)c1ccccc1 (stereo not given) | 9.09%
OCCn1c(-c2ccccc2)csc1=Nc1ccccc1 | -0.19%
COc1ccc(NC2=CC(=S)NC(C)(C)C2)cc1 | -3.18%
Cc1cccc(C)c1NC(=O)C(Cl)C(=O)c1ccccc1 (stereo not given) | 30% (active)
O=S(=O)(O)c1cc2onnc2c2ccccc12 | 53.5% (active)
Cc1cc(=O)[nH]c(=S)[nH]1 | -4.44%
c1ccc(Cc2c(-c3ccco3)nc3c4ccccc4ccn23)cc1 | 9.04%
CN(CCOc1ccccc1)C(=O)c1cc(-c2ccco2)nc2ccccc12 | 10.7%

Compound | inhibition
Cc1ccc(-n2nc(-c3ccco3)cc2C(=O)NCc2cccnc2)cc1 | 19.5%
Cc1ccc(N2C(=O)CC(Sc3ncn[nH]3)C2=O)cc1 (stereo not given) | 24.3% (active)
S=c1[nH]nc(-c2ccccc2)n1/N=C/c1c[nH]c2ccccc12 | 12.4%
Cc1ccc(/C=C/C(=O)Nc2ccc([N+](=O)[O-])c(NC(=O)/C=C/c3ccc(C)o3)c2)o1 | 60.6% (active)
CC(=O)Nc1cc(-c2ccccc2N(C)C)cn2c(-c3ccc(F)c(Cl)c3)cnc12 | 1.55%
CC(=O)N1C(=O)/C(=C2\SC(=S)N(NC(=O)c3ccc(O)cc3)C2=O)c2ccccc21 | 1.92%
Cc1cc(C(=O)NN=C/C=C/c2ccco2)n[nH]1 | 0.98%
O=C(CC1N=C2c3ccccc3N=C(SCc3ccccc3Cl)N2C1=O)NCc1ccco1 (stereo not given) | 5.28%
O=c1/c(=C/c2ccc(CNS(=O)(=O)c3ccccc3)o2)sc2n1CCN=2 | -3.63%
S=c1ccc2ccccc2[nH]1 | 10.8%
Cc1cc2c(c(=O)n1Cc1ccco1)C(c1ccccc1)C(C#N)=C(N)O2 (stereo not given) | 6.2%
O=C(O)c1ccc(/C=C2\SC(=S)N(NC(=O)c3ccc(Br)cc3)C2=O)cc1 | 2.94%
NC(=O)C1(N2CCCCC2)CCN(C2CC(=O)N(Cc3ccc(N4CCCC4=O)cc3)C2=O)CC1 (stereo not given) | 2.57%
CCOc1cccc(/C=N/N2C(=O)CSC2=S)c1O | 83.2% (active)
Cc1cc(C)c(/C=C2\C(=O)Nc3ccccc32)[nH]1 | 77.3% (active)
Cc1ccc(Cc2cnc(N)s2)o1 | -3.79%
O=C(Nc1ccccc1)c1nnsc1S(=O)(=O)c1ccc(Cl)cc1 | 79.7% (active)
COc1cc(C2CC(=O)N3CN(Cc4ccccc4)CSC3=C2C#N)ccc1OCc1ccccc1 (stereo not given) | 12.4%
COc1ccc(NC(=O)CSc2nc(SC)ns2)c(OC)c1 | 30.5% (active)
CSc1c(SCc2ccccc2)cnn(Cc2ccccc2)c1=O | 18.4%
CC1CCN(C(=S)c2ccc(-c3ccc(Cl)cc3Cl)o2)CC1 | 4.49%
c1ccc(CN2CCC(N=C3NN=C(c4ccc5c(c4)OCCO5)CS3)CC2)cc1 | 27.8% (active)
Cc1sc2nc(SCC(=O)c3ccc(O)c(O)c3)n(Cc3ccco3)c(=O)c2c1C | 2.72%
CCCCOC(=O)CNc1nnc(SCC(=O)OCC)[nH]c1=O | 72.3% (active)

Compound | inhibition
CCOC(=O)Cc1csc(NC(=O)CSc2nc(C)cc(=O)[nH]2)n1 | 61.6% (active)
COc1cccc(NC(=O)CSc2nccn(-c3ccc4c(c3)OCCO4)c2=O)c1 | 26.1% (active)
S=c1[nH]nc(-c2ccco2)n1/N=C/c1ccc(Br)s1 | 13.1%
O=C(CN1C(=O)S/C(=C\c2ccccc2F)C1=O)NCCCn1ccnc1 | -3.11%
CN(C)c1ccc(Nc2c3c4c(cccc4n(C)c2=O)C(=O)c2ccccc2-3)cc1 | 1.6%
NS(=O)(=O)c1ccc(NC(=O)COC(=O)c2c3c(nc4ccccc24)/C(=C\c2ccc4c(c2)OCO4)CCC3)cc1 | 0.89%
COc1ccc(CCN2C(=O)CC(N3CCC(C(N)=O)CC3)C2=O)cc1OC (stereo not given) | 12.1%
COc1cccc(NC(=O)COC(=O)/C=C/c2ccco2)c1 | 10.2%
O=C(Oc1ccccc1C(=S)N1CCCCC1)c1cc([N+](=O)[O-])cc([N+](=O)[O-])c1 | 25.5% (active)
CCN(CC)S(=O)(=O)c1cccc(-c2n[nH]c(=S)n2/N=C/c2ccc(C(=O)OC)cc2)c1 | 65.6% (active)
FC(F)(F)c1nc2ccccc2nc1N/N=C/c1ccc(Cl)cc1 | -0.64%
COc1ccc(C2CC(c3cccs3)=Nc3ccccc3S2)cc1OC (stereo not given) | 48.6% (active)
Cc1ccc(NC(=O)Cn2sc3ccccc3c2=O)cc1 | 82.3% (active)
Cn1sc(=O)c2cc(S(=O)(=O)NC3CC3)ccc21 | 32% (active)
CC(=O)NC1=NC(=O)CS1 | 15.3%
Cc1ccc(-c2nn(-c3ccccc3)cc2CN(Cc2ccccc2)C(=O)CCC(=O)O)o1 | 21.8% (active)
Cc1ccc(NC(=O)c2cc(-c3ccc(C)o3)nc3ccccc23)nc1 | 10.3%
CCOC(=O)C(Sc1ncc(C#N)c(N)n1)C(C)C (stereo not given) | 37% (active)
Cc1ccc(SC(CC(=O)c2ccc(C(C)(C)C)cc2)C(=O)O)cc1 (stereo not given) | 80.3% (active)
S=c1[nH]nc2c3c4c(sc3ncn12)CCCC4 | 17.1%
Cc1ccnc(-n2sc3ccccc3c2=O)n1 | 89.8% (active)
Cc1cccc2cc3c(N)c(C(=O)N4CCCc5ccccc54)sc3nc12 | -2.12%
Clc1ccccc1CSc1nnc(-c2ccco2)c(-c2ccco2)n1 | 65.4% (active)
COc1cc(NC(=S)N2CCCC(C)C2)c(OC)cc1Cl (stereo not given) | 44.5% (active)

Compound | inhibition
O=C(Cc1ccc(-c2ccccc2)cc1)NC(c1ccccc1)c1ccccc1 | 3.32%
COc1ccccc1NC(=O)/C=C/C(N)=O | 55.8% (active)
COc1ccccc1-n1c(-c2cc(-c3ccco3)[nH]n2)n[nH]c1=S | 2.25%
CCOC(=O)c1cc2n(c1N)-c1ccccc1C2=O | 116% (active)
O=c1ccc2c(-c3ccccc3S(=O)(=O)O)c3ccc(O)c(O)c3oc-2c1O | 66.2% (active)
COc1cc(C(=S)NCc2ccccc2)cc(Br)c1O | 19.8%
OCCN1CCN(C(=S)c2ccc(-c3ccccc3)cc2)CC1 | 61.8% (active)
O=C(c1ccc[nH]c1=S)N1CCN(S(=O)(=O)c2ccc(Br)cc2Cl)CC1 | 11.5%
COC(=O)/C=C\C(=O)Nc1cccc([N+](=O)[O-])c1 | 87.6% (active)
c1ccc(C(=NNc2nc3ccccc3s2)c2ccccn2)cc1 | 22.1% (active)
CN(C)C(=S)N=c1ssc(=S)n1Cc1ccco1 | 15.6%
O=C(COC(=O)Cn1cnc2ccccc21)Nc1cccc2c1C(=O)c1ccccc1C2=O | 4.11%
COC(=O)c1ccccc1SC1CC(=O)N(c2cccc(C)c2)C1=O (stereo not given) | 23.1% (active)
O=C(CSc1cccc[n+]1[O-])c1ccc(-c2ccccc2)cc1 | 25.6% (active)
COc1ccc(Nc2nc(-c3cccnc3)nc3ccccc23)cn1 | 11.2%
N#Cc1ccccc1S(=O)(=O)N1CCN(Cc2c(O)ccc3ccccc23)CC1 | 33.1% (active)
CCOC(=O)c1ccc(N2C(=O)CC(N3CCC(C(=O)OCC)CC3)C2=O)cc1 (stereo not given) | 1.87%
COc1ccc(NC(=O)CN(C)C(=O)c2cc(-c3ccc(C)o3)nc3ccccc23)cc1 | 13.6%
N#Cc1c(N2CCCCC2)nc(N)c2c(N)nc(SCC(=O)O)cc12 | 56.5% (active)
O=C(Nc1nc(-c2ccco2)c(-c2ccco2)s1)c1ccco1 | 30.4% (active)
Cc1nnc(SCC2=C(C(=O)O)N3C(=O)C(NC(=O)Cn4nc(C)c(Cl)c4C)C3SC2)s1 (stereo not given) | 6.51%
Cc1cccc(CS(=O)(=O)c2ncc(Cl)c(C(=O)Nc3ccc(F)cc3)n2)c1 | 18.9%
COc1ccc(N/N=C2/CCCCC2=O)cc1 | 0.52%
